# From PubChem BioAssay (NCATS)
# Records with an inconclusive call do not appear. Where a call stands in place of a potency, no number is given. Active and inactive are the calls of the source. Calls follow the shape of the dose curve; as a rule, active = well fitted inhibition curve with a large enough effect; inconclusive = small, poorly fitted or top-dose-only effect, or effect the other way; inactive = flat fitted curve, though single readings scatter.
# Molecular target: ATP-dependent 6-phosphofructokinase (Trypanosoma brucei brucei) (UniProt O15648)
# Assay: qHTS Assay to Find Inhibitors of T. brucei phosphofructokinase: hit validation (AID 492961);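 also: luminescence reports ADP formed as PFK phosphorylates fructose-6-phosphate with ATP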
# Conditions: T. brucei PFK, ADP-Glo luminescence; series mostly up to 51.4 µM
# Outline: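 PFK 1.25 nM, F6P 0.5 mM, ATP 0.1 mM, MgCl2 5 mM, 0.1 M TEA pH 8.0, Tween20 0.01%, BSA 0.1%; 45 min RT. ADP-Glo two-step detection, luminescence. qHTS titration; curve fitting with curve-class categorization.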
# Chain of ATP-dependent 6-phosphofructokinase (Trypanosoma brucei brucei) (O15648 whole entry, looked up): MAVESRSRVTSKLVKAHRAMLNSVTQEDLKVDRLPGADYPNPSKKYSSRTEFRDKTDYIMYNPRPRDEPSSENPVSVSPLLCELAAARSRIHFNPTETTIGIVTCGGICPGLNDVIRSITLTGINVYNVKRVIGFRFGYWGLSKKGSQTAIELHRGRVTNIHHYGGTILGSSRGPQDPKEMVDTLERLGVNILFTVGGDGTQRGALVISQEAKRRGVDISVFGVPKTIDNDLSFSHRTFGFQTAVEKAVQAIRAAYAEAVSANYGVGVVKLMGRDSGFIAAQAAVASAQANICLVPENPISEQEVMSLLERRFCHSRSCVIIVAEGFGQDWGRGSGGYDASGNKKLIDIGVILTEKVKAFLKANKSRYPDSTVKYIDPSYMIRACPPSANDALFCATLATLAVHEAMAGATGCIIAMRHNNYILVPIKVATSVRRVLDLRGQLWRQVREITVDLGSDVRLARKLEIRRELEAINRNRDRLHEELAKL
row,Structure (SMILES),Potency
1,Clc1ccccc1Cl,inactive
2,CCCC(=O)OC(C(Cl)(Cl)Cl)P(=O)(OC)OC (centres undefined),inactive
3,O=c1[nH]c(=O)n(Cl)c(=O)n1Cl,inactive
4,CCOP(=O)(OCC)O/C(=C/Cl)c1ccc(Cl)cc1Cl,inactive
5,C=CCC1(C(C)CCC)C(=O)N=C(S)NC1=O (centres undefined),inactive
6,CNC(C)C(O)c1ccc(O)cc1 (centres undefined),inactive
7,C[C@]12CCC(=O)C[C@@H]1CC[C@@H]1[C@@H]2CC[C@]2(C)[C@@H](O)CC[C@@H]12,inactive
8,CCNC(C)Cc1cccc(C(F)(F)F)c1 (centres undefined),inactive
9,O=C(OCCN1CCCCC1)C(O)(c1ccccc1)c1ccccc1,inactive
10,CC(Cc1ccccc1)NC=O (centres undefined),inactive
11,O=c1[nH]cc(N(CCCl)CCCl)c(=O)[nH]1,inactive
12,O=[N+]([O-])c1ccccc1,inactive
13,CCN(CC)C(=O)/C(Cl)=C(\C)OP(=O)(OC)OC,inactive
14,N#CC1(N2CCCCC2)CCCCC1,inactive
